Results on 40 compounds are retold here after PubChem BioAssay (NCATS).

Molecules are shown by their SMILES. Active and inactive are the calls of the source.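 How the source made its calls: active means calcium activation more than 3 SD above the typical response in the agonist read; inactive means the rest.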

Chain of Thyrotropin-releasing hormone receptor (Homo sapiens) (P34981 whole entry, looked up): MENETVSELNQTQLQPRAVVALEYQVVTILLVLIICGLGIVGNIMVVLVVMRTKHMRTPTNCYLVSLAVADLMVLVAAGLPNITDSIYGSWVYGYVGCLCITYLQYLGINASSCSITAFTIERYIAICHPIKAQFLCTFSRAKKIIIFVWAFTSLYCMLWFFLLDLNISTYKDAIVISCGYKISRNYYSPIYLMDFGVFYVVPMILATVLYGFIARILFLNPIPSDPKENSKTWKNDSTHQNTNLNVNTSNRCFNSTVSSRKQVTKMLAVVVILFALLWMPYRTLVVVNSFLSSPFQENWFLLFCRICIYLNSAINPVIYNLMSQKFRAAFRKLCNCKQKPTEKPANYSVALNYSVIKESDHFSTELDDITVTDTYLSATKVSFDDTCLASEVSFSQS

This test concerns the target Thyrotropin-releasing hormone receptor (Homo sapiens) (UniProt P34981). The test can be described thus: qHTS for Small Molecule Agonists and Allosteric Enhancers of Human TRH Receptor: Validation Screen for Agonists (AID 493127).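 Further: intracellular calcium rise by fluo-8 fluorescence before TRH EC20 addition; 0% is about no effect.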 The note with it: TRH receptor agonist cell assay; at 2 µM; stronger effect = higher value. The source says: NIH Chemical Genomics Center [NCGC]
NIH Molecular Libraries Probe Centers Network [MLPCN]
Assay Submitter (PI): Marvin Gershengorn
This project aims to identify small drug-like molecules that activate (agonists) the thyrotropin releasing hormone (TRH) receptor (TRHR) or enhance its TRH-stimulated activity (allosteric enhancers). TRHR, a drug-accessible cell surface receptor expressed in specific brain regions, and its ligand TRH have been implicated in several central nervous system disorders, including depression and anxiety. Small molecule TRHR agonists or allosteric enhancers that are metabolically stable and able to cross the blood-brain barrier might serve as probes to elucidate the roles of brain TRH receptors in animal models, and might be valuable as lead compounds for the development of drugs to treat patients with central nervous system disorders.
Upon TRHR-Gq activation in TRHR cells, intracellular calcium is released from stores in the endoplasmic reticulum. […] This validation screen measures compound-induced activation of calcium release.
For the HTS assay freshly prepared cells are plated at a density of 2000/well in 3 ul of complete DMEM medium containing 10% serum in 1536-well plates and cultured over night at 37 C in a humidified incubator with 5% CO2. The next day, 2 ul of a no wash calcium dye (ABD Bioquest) was added to the cells and plates were incubated at room temperature for 1 hour. For the assay, assay plates were loaded into the FDSS kinetic plate reader. A 10 cycle (1 second/cycle) baseline measurement is taken and then the FDSS online 1536 pintool delivers 23 nl of compound library (as well as TRH controls) to the plate. The plate is measured for kinetically at 1 cycle/sec for 180 seconds and is considered to be the agonist portion of the assay (eg, compounds which activate a positive calcium response during this portion are flagged as potential agonists). Following the 180 second read, 1 ul of either an EC20 (positive modulation assay) is delivered by an onboard pipette head. Measurements are taken kinetically for an additional 180 seconds.
TRHR FDSS Screening Protocol
1. Reagent, 3 uL 2000 cells/well 1536 TC treated Black plate in media containing 10% FCS
2. Time, 18 hours, 33.5C 5% CO2 (cells grown at 37C)
3. Reagent, 2 uL ABD fluo-8 Ca dye
4. Time, 30 min-1.5hrs hours, Room temp (6 plates/batch)
5. Detector, EX 480/EM 530C, FDSS 10 cycles baseline (1sec/cycle)
6. Compound, 23 nL of stock solution from library
7. Detector, EX 480/EM 530C, FDSS 230 cycles (1sec/cycle) Agonist mode
8. Compound, 1 ul EC20 of TRH made up in HEPES HBSS, 10 nM final
9. Detector, EX 480/EM 530C, FDSS 100 cycles (1sec/cycle) Potentiator mode
Take `CCN(CC)CCCCCCCCOC(=O)c1cc(OC)c(OC)c(OC)c1`: the activation was 1.25% (inactive).

With `NC(=Nc1ccccc1)NC(=O)c1nc(Cl)c(N)nc1N`, the activation is 0.312% (inactive).

Regarding `CCCCCCCCCC(=O)NC(CN1CCOCC1)[C@H](O)c1ccccc1` (stereo not given in full), the activation is 0.812% (inactive).

For `O=C(O)c1ccccc1Nc1ccccc1`, the activation is -4.31% (inactive).

Turning to `CCN1C(=O)C=CC1=O`, the activation was 1.12% (inactive).

For the compound `Nc1ncnc2c1ncn2C1CCCO1` (stereo not given), the activation is -0.25% (inactive).

Turning to `N#C/C(=C\c1ccc(O)c(O)c1)C(=O)NCCCNC(=O)/C(C#N)=C/c1ccc(O)c(O)c1`, the activation was -0.0625% (inactive).

As to `COc1ccccc1N1CCN(CCN(C(=O)c2ccc(F)cc2)c2ccccn2)CC1`, the activation is 0.312% (inactive).

With `CN[C@H](CC(=O)O)C(=O)O`, the activation is 1% (inactive).

Turning to `NC/C=C\C(=O)O`, the activation was 0.75% (inactive).

Regarding `CCSC(=N)N`, the activation was 0.812% (inactive).

For the compound `OCC1NCC(O)C(O)C1O` (stereo not given), the activation is 0.938% (inactive).

With `CCn1c(=O)[nH]c2cc(Cl)c(Cl)cc21`, the activation was 1.69% (inactive).

As to `NCCC1CCCC(CCN)N1` (stereo not given), the activation was 1.19% (inactive).

With `CC[C@H](NC(=O)c1c(C)c(-c2ccccc2)nc2ccccc12)c1ccccc1`, the activation is -8.62% (inactive).

With `CCCOC(=O)c1c(-c2ccccc2)nc(CC)c(C(=O)SCC)c1CCC`, the activation is 1.31% (inactive).

For the compound `NC(=O)c1ccccc1`, the activation is 0.25% (inactive).

On to `COc1ccc(-c2ccc(N)[n+](CCCC(=O)O)n2)cc1`, for which the activation is 1% (inactive).

In the case of `C/C(=C\c1ccc(C(=O)O)cc1)c1ccc2c(c1)C(C)(C)CCC2(C)C`, the activation was -6% (inactive).

Take `COc1cc([C@@H]2c3cc4c(cc3[C@H](O)C3COC(=O)[C@@H]32)OCO4)cc(OC)c1OC` (stereo not given in full): the activation is 0.5% (inactive).

Consider `COc1ccc2c(c1)c(CC(=O)O)c(C)n2Cc1ccc(Cl)cc1`, for which the activation is -0.188% (inactive).

In the case of `Cc1cc2c(cc1Cl)N(C(=O)Nc1ccnc3ccccc13)CC2`, the activation is 1.44% (inactive).

As to `COc1cc(CNC(=O)CCCCCCC(C)C)ccc1O`, the activation was -5.38% (inactive).

`N[C@H](C(=O)O)[C@H]1C[C@@H]1C(=O)O`: the activation is 0.812% (inactive).

For `N=C(N)SCCc1cnc[nH]1`, the activation is -0.375% (inactive).

For the compound `CCCCCC[C@@H]([C@@H](C)O)n1cnc2c(N)ncnc21`, the activation was 0.875% (inactive).

With `CCCCCCCCCCCCCCSCC(=O)O`, the activation was 0.688% (inactive).

Regarding `O=C(O)C1CN(CCCP(=O)(O)O)CCN1` (stereo not given), the activation was 0.188% (inactive).

Consider `O=C1NC(=O)c2cc(Nc3ccccc3)c(Nc3ccccc3)cc21`, for which the activation is 6% (inactive).

On to `CCOC(=O)C12CC1/C(=N/O)c1ccccc1O2` (stereo not given), for which the activation is -3.94% (inactive).

With `Nc1ncnc2c1c(-c1ccc(Oc3ccccc3)cc1)cn2C1CCCC1`, the activation was -5.06% (inactive).

Consider `O=C(O)C1=CCNCC1`, for which the activation is 1.25% (inactive).

With `O=[N+]([O-])c1cccc2c(Br)[nH]nc12`, the activation is -3.31% (inactive).

Consider `CCCCOc1cc(CC2CNC(=O)N2)ccc1OC` (stereo not given), for which the activation was 0.75% (inactive).

For the compound `Cc1cccc(C)c1OCC(N)C(C)C` (stereo not given), the activation was 1.56% (inactive).

`Cn1c(=O)c2[nH]c(-c3ccc(S(=O)(=O)O)cc3)nc2n(C)c1=O`: the activation is 0.938% (inactive).

As to `O=c1[nH]c2ccccc2c2ccccc12`, the activation was -4.5% (inactive).

With `CN1CCC2(CCN3CCc4c(oc5ccccc45)C3C2)N(C)C1=O` (stereo not given), the activation was 0.25% (inactive).

Consider `CC(=O)NCCc1c[nH]c2ccc(O)cc12`, for which the activation is 1.31% (inactive).

As for `CCCC(=O)NCCc1c2n(c3ccc(OC)cc13)CCCc1ccccc1-2`, the activation is -9.25% (inactive).
